Source: PubChem BioAssay AID1159580 (chemical genetic matrix, 2015)
Among all 5,500 compounds or so, about 2,000 (36%) were called active. Not shown: some 18% with an inconclusive outcome. No stated cut-off is given here; in the data, active means normalized growth mostly below about 0.91 (no sharp cut-off); inconclusive means no clear call, values can overlap the other calls; inactive means mostly above about 0.92. This is one part of the list.

Experiment: chemical genetic growth profiling, strain panel (AID 1159580);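 further: tested at 20 µM; growth read once vehicle control cultures reached saturation at 30 °C; 1 = growth at the plate median or of vehicle wells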
Conditions: growth OD

Measured: normalized growth

CCN(CC)CCNC(=O)c1cc(Br)c(N)cc1OC
inactive: S. cerevisiae deletion strains, locus YJR043C, strain POL32, stronger effect = lower value 0.917 | S. cerevisiae deletion strains, locus YJR066W, strain TOR1, stronger effect = lower value 0.933 | S. cerevisiae deletion strains, locus YKL009W, strain mrt4, stronger effect = lower value 0.955 | S. cerevisiae deletion strains, locus YKL068W, stronger effect = lower value 0.989 | S. cerevisiae deletion strains, locus YKL085W, strain MDH1 (second series), stronger effect = lower value 0.993 | S. cerevisiae deletion strains, locus YKL085W, strain MDH1, stronger effect = lower value 0.993 | S. cerevisiae deletion strains, locus YKL160W, strain elf1, stronger effect = lower value 0.985 | S. cerevisiae deletion strains, locus YKL190W, strain CNB1, stronger effect = lower value 0.982 | S. cerevisiae deletion strains, locus YKR001C, strain vps1, stronger effect = lower value 0.984 | S. cerevisiae deletion strains, locus YKR026C, strain gcn3, stronger effect = lower value 0.971 | S. cerevisiae deletion strains, locus YKR091W, strain srl3, stronger effect = lower value 0.99 | S. cerevisiae deletion strains, locus YLL001W, strain dnm1, stronger effect = lower value 1 | S. cerevisiae deletion strains, locus YLL026W, stronger effect = lower value 0.99 | S. cerevisiae deletion strains, locus YLL041C, strain sdh2, stronger effect = lower value 0.98 | S. cerevisiae deletion strains, locus YLR027C, strain aat2, stronger effect = lower value 0.992 | S. cerevisiae deletion strains, locus YLR039C, strain RIC1, stronger effect = lower value 0.974 | S. cerevisiae deletion strains, locus YLR058C, strain SHM2, stronger effect = lower value 0.971 | S. cerevisiae deletion strains, locus YLR102C, strain apc9, stronger effect = lower value 0.991 | S. cerevisiae deletion strains, locus YLR113W, strain HOG1, stronger effect = lower value 1.01 | S. cerevisiae deletion strains, locus YLR221C, strain rsa3, stronger effect = lower value 0.992 | S. cerevisiae deletion strains, locus YLR258W, strain gsy2, stronger effect = lower value 0.991 | S. cerevisiae deletion strains, locus YLR262C, strain YPT6 (second series), stronger effect = lower value 1.02 | S. cerevisiae deletion strains, locus YLR262C, strain YPT6, stronger effect = lower value 0.958 | S. cerevisiae deletion strains, locus YLR268W, strain sec22, stronger effect = lower value 0.983 | S. cerevisiae deletion strains, locus YLR320W, strain mms22, stronger effect = lower value 1.01 | S. cerevisiae deletion strains, locus YLR330W, strain CHS5, stronger effect = lower value 1 | S. cerevisiae deletion strains, locus YLR342W, strain FKS1 (second series), stronger effect = lower value 1.08 | S. cerevisiae deletion strains, locus YLR342W, strain FKS1, stronger effect = lower value 0.991 | S. cerevisiae deletion strains, locus YLR357W, strain rsc2, stronger effect = lower value 0.974 | S. cerevisiae deletion strains, locus YLR370C, strain arc18, stronger effect = lower value 0.994 | S. cerevisiae deletion strains, locus YLR371W, strain rom2, stronger effect = lower value 0.995 | S. cerevisiae deletion strains, locus YLR384C, strain iki3, stronger effect = lower value 0.991 | S. cerevisiae deletion strains, locus YLR418C, strain cdc73, stronger effect = lower value 1.04 | S. cerevisiae deletion strains, locus YML016C, strain PPZ1, stronger effect = lower value 0.994 | S. cerevisiae deletion strains, locus YML032C, strain rad52, stronger effect = lower value 0.968 | S. cerevisiae deletion strains, locus YML120C, strain ndi1, stronger effect = lower value 0.99 | S. cerevisiae deletion strains, locus YML124C, strain tub3, stronger effect = lower value 0.98 | S. cerevisiae deletion strains, locus YMR058W, strain fet3, stronger effect = lower value 0.982 | S. cerevisiae deletion strains, locus YMR078C, strain ctf18, stronger effect = lower value 0.988 | S. cerevisiae deletion strains, locus YMR125W, strain sto1, stronger effect = lower value 0.975 | S. cerevisiae deletion strains, locus YMR129W, stronger effect = lower value 0.986 | S. cerevisiae deletion strains, locus YMR205C, strain PFK2, stronger effect = lower value 1.03 | S. cerevisiae deletion strains, locus YMR223W, strain ubp8, stronger effect = lower value 1.02 | S. cerevisiae deletion strains, locus YMR231W, strain pep5, stronger effect = lower value 1 | S. cerevisiae deletion strains, locus YMR307W, strain GAS1, stronger effect = lower value 1.07 | S. cerevisiae deletion strains, locus YNL067W, strain RPL9B, stronger effect = lower value 0.964 | S. cerevisiae deletion strains, locus YNL071W, strain lat1, stronger effect = lower value 0.987 | S. cerevisiae deletion strains, locus YNL153C, strain GIM3, stronger effect = lower value 0.961 | S. cerevisiae deletion strains, locus YNL183C, strain NPR1, stronger effect = lower value 0.956 | S. cerevisiae deletion strains, locus YNL209W, strain ssb2, stronger effect = lower value 0.988 | S. cerevisiae deletion strains, locus YNL233W, strain BNI4, stronger effect = lower value 0.957 | S. cerevisiae deletion strains, locus YNL248C, strain rpa49, stronger effect = lower value 0.969 | S. cerevisiae deletion strains, locus YNL250W, strain rad50, stronger effect = lower value 0.986 | S. cerevisiae deletion strains, locus YNL271C, strain bni1, stronger effect = lower value 0.988 | S. cerevisiae deletion strains, locus YNL298W, strain CLA4, stronger effect = lower value 0.985 | S. cerevisiae deletion strains, locus YNL307C, strain MCK1, stronger effect = lower value 0.981 | S. cerevisiae deletion strains, locus YNL322C, strain KRE1 (second series), stronger effect = lower value 0.987 | S. cerevisiae deletion strains, locus YNR049C, strain mso1, stronger effect = lower value 0.969 | S. cerevisiae deletion strains, locus YNR052C, strain pop2, stronger effect = lower value 0.992 | S. cerevisiae deletion strains, locus YOL006C, strain TOP1, stronger effect = lower value 0.879 | S. cerevisiae deletion strains, locus YOL012C, strain htz1 1.14 | S. cerevisiae deletion strains, locus YOL147C, strain pex11, stronger effect = lower value 0.989 | S. cerevisiae deletion strains, locus YOR001W, strain rrp6, stronger effect = lower value 0.966 | S. cerevisiae deletion strains, locus YOR061W, strain CKA2, stronger effect = lower value 0.97 | S. cerevisiae deletion strains, locus YOR069W, strain VPS5, stronger effect = lower value 0.992 | S. cerevisiae deletion strains, locus YOR070C, strain gyp1, stronger effect = lower value 0.996 | S. cerevisiae deletion strains, locus YOR080W, strain dia2, stronger effect = lower value 0.975 | S. cerevisiae deletion strains, locus YOR083W, strain WHI5, stronger effect = lower value 0.978 | S. cerevisiae deletion strains, locus YOR106W, strain vam3, stronger effect = lower value 0.992 | S. cerevisiae deletion strains, locus YOR136W, strain idh2, stronger effect = lower value 0.977 | S. cerevisiae deletion strains, locus YOR144C, strain elg1, stronger effect = lower value 0.998 | S. cerevisiae deletion strains, locus YOR184W, strain ser1, stronger effect = lower value 0.987 | S. cerevisiae deletion strains, locus YOR231W, strain MKK1, stronger effect = lower value 0.96 | S. cerevisiae deletion strains, locus YOR265W, strain rbl2, stronger effect = lower value 0.996 | S. cerevisiae deletion strains, locus YOR270C, strain vph1, stronger effect = lower value 1.01 | S. cerevisiae deletion strains, locus YOR290C, strain snf2, stronger effect = lower value 0.956 | S. cerevisiae deletion strains, locus YOR316C, strain cot1, stronger effect = lower value 0.975 | S. cerevisiae deletion strains, locus YPL051W, strain arl3, stronger effect = lower value 0.981 | S. cerevisiae deletion strains, locus YPL078C, strain atp4, stronger effect = lower value 0.975 | S. cerevisiae deletion strains, locus YPL106C, strain sse1, stronger effect = lower value 0.965 | S. cerevisiae deletion strains, locus YPL240C, strain hsp82, stronger effect = lower value 0.98 | S. cerevisiae deletion strains, locus YPL256C, strain CLN2, stronger effect = lower value 0.963 | S. cerevisiae deletion strains, locus YPR119W, strain clb2, stronger effect = lower value 0.99 | S. cerevisiae deletion strains, locus YPR141C, strain kar3, stronger effect = lower value 0.99 | S. cerevisiae deletion strains, locus YPR163C, strain tif3, stronger effect = lower value 0.998 | S. cerevisiae deletion strains, locus YPR167C, strain met16, stronger effect = lower value 0.991 | S. cerevisiae deletion strains, strain wtn01, stronger effect = lower value 1.03 | S. cerevisiae strains, strain wild type, stronger effect = lower value 0.987
